# Assay results from PubChem BioAssay.
# Where “and” joins values, the source holds several entries; their conditions need not be identical. Identical values can stand only once. Results filed as inconclusive are left out. Calls of active or inactive are those of the source.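 How the source made its calls, unless noted: active means compounds whose cell count with miR-34 switched on is under 0.7 times the count with it off; inactive means the rest.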
# Tests used:
# [1] = Wnt pathway potentiators raising nuclear beta-catenin – imaging, WNT3A-conditioned medium, mouse C2C12, NPC library, primary screen (AID 1117326; in the data active means nuclear beta-catenin stimulation mostly above about 4.2%, no sharp cut-off; inactive means mostly below about 10%; further: reference of the scale not given here); conditions: stronger effect = higher value
# [2] = stimulators of insulin release from INS-1E, primary screen, cell-based, 5 mM glucose, NPC library (AID 1117329;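 active means compound raises insulin release from rat beta cells at 5 mM glucose, no numeric limit stated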; further: reference of the scale not given here); conditions: rat INS-1E insulin secretion, at 10 µM, stronger effect = higher value
# [3] = growth inhibition of GSK3B-pretreated HCT116 cells – cell-based, CellTiter-Glo, 0.2 to 20 µM (AID 1117336;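 active means compounds lowering colon cancer cell viability after pretreatment blocking the GSK3B kinase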); conditions: HCT116 viability after GSK3B inhibitor, at 20 µM, stronger effect = higher value
# [4] = inhibition of endothelial tube formation, primary screen, imaging, VEGF stimulated, CD31 staining, tube area, NPC library (AID 1117340;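 active means compound that reduces growth-factor-driven endothelial tube area in a mixed cell culture, no cutoff stated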); conditions: VEGF-stimulated ADSC/ECFC co-culture, at 10 µM, stronger effect = higher value
# [5] = GLP1 release stimulators, primary, NCI-H716, NPC library (AID 1117341;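 active means compound raises GLP1 secretion from the human gut endocrine cells, with no numeric limit stated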; further: reference of the scale not given here); conditions: NCI-H716 cells, at 10 µM, stronger effect = higher value
# [6] = HCT116 colon cancer cell growth inhibition, primary screen, CellTiter-Glo luminescence, NPC library (AID 1117342;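 active means compounds that lower survival of HCT116 colon cancer cells in the luminescence readout, no numeric limit stated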); conditions: at 20 µM (top of the series)
# [7] = reduced SW480 viability measured with CellTiter-Glo, NPC library, primary (AID 1117343;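 active means compounds that lower viability of the colon cancer cells in the luminescence readout, with no numeric limit stated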); conditions: CellTiter-Glo luminescence; at 20 µM (top of the series) unless noted
# [8] = NPC library primary testing for decreased DLD-1 cell viability via CellTiter-Glo (AID 1117346;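 active means compounds that lower survival of DLD-1 colon cancer cells in the luminescence readout, no cutoff given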); conditions: DLD-1 viability, CellTiter-Glo luminescence; at 20 µM (top of the series)
# [9] = system: Aerobactin synthetase IucA (Klebsiella pneumoniae); assay: inhibition of K. pneumoniae IucA enzyme – biochemical, Tocris library, absorbance (AID 1345561; call rule not given here;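 further: 100% = enzyme without compound and 0% = no enzyme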); conditions: purified IucA enzyme assay, absorbance (OD) read-out; stronger effect = lower value;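 tested at 8 µM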
# [10] = viability loss in pontine glioma line – cell-based, SU-DIPG-XIII, MIPE4.0, CellTiter-Glo, qHTS, dose response (AID 1347061; cut-off not given, nearly all actives have AC50 up to about 37 µM;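 further: cells exposed to compound for 48 hours before readout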); conditions: CellTiter-Glo ATP luminescence
# [11] = viability loss with induced miR-34 in A549 – imaging, A549 dox-inducible miR-34, nuclei and caspase counts, primary screen (AID 1347080); conditions: A549 miR-34 inducible, Hoechst nuclei count, 48 h
# [12] = galactose survival enhancers in mitochondrial complex I cybrids – cell-based, galactose medium, ATP luminescence, primary screen (AID 1645843;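 active means z-score of at least 1.8 in each of two replicates, scored against plate mean and spread of sample wells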;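 further: positive z means more ATP and so rescue of galactose-driven cybrid death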); conditions: complex I mutant cybrid cells, 72 h, stronger effect = higher value
# [13] = viability loss in pontine glioma line – cell-based, SU-DIPG-XVII, MIPE5.0, CellTiter-Glo, qHTS, dose response (AID 1347060; cut-off not given, nearly all actives have AC50 up to about 26 µM); conditions: CellTiter-Glo ATP luminescence
# [14] = growth inhibition of DIPG cells – cell-based, MIPE5.0 library, qHTS (AID 1347068; cut-off not given, nearly all actives have IC50 up to about 30 µM); conditions: SU-DIPG-XXV viability
# [15] = P. berghei load reduction in hepatocytes – cell-based, HepG2, luciferase luminescence, HepG2 viability, primary screen (AID 624349; in the data active means parasite load remaining mostly below about 12%, no sharp cut-off; inactive means mostly above about 10%;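 further: 100% = mean of DMSO negative control wells on the same plate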); conditions: P. berghei liver stage in HepG2, luciferase luminescence, concentration not given here; parasite load remaining: stronger effect = lower value; viability: measured here: HepG2 viability without parasites
# [16] = MELAS cybrid and Rieske KO viability enhancers – cell-based, MELAS cybrids, Rieske KO mouse fibroblasts, CellTiter-Glo, primary screen (AID 1508586;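 active means mean z-score across replicates of 1.96 or higher in either the MELAS or the Rieske mutant cell line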;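 further: z relative to plate mean and SD of compound and empty wells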); conditions: low glucose
# [17] = viability loss in pontine glioma line – cell-based, JHH-DIPG-1, MIPE4.0, CellTiter-Glo, qHTS, dose response (AID 1347062; cut-off not given, nearly all actives have AC50 up to about 27 µM); conditions: JHH-DIPG-1 viability, CellTiter-Glo ATP luminescence
# [18] = stronger effect = lower value, cell number ratio, induced over uninduced
# [19] = measured here: relative caspase fold change +Dox/-Dox
# [20] = measured here: total cells with miR-34 induction, stronger effect = lower value
# [21] = measured here: total cells without miR-34 induction
# [22] = MELAS cybrid survival, CellTiter-Glo 48 h, stronger effect = higher value
# [23] = Rieske KO mouse fibroblast survival, CellTiter-Glo 72 h
compound,measurement,setting,value
OC(CN1CCC(Cc2ccc(F)cc2)CC1)c1ccc(Cl)cc1 (stereo unspecified),nuclear beta-catenin stimulation,[1]; at 10 µM,2% (inactive)
same,nuclear beta-catenin stimulation,"[1]; stimulation, at 2 µM",2.8%
same,insulin secretion stimulation,[2],2.2% (inactive)
same,viability decrease,[3],78.9% (active)
same,tube area decrease,[4],-4.2% (inactive)
same,GLP1 secretion stimulation,[5],2.9% (inactive)
same,inhibition of viability,[6],78.6% (active)
same,viability decrease (inhibition),[7],67.1% (active)
same,viability decrease (inhibition),[8],75.2% (active)
same,remaining activity,[9],78.5% (inactive)
same,outcome,[10],inactive
same,fold change,[11]; [18],1.15 (inactive) and 0.894 (inactive)
same,fold change,[11]; [19],0.858 and 1.23
same,cell count,[11]; [20],6880 and 8360
same,cell count,[11]; [21],6000 and 9350
same,z-score,[12],-0.6 (inactive) and 0.185 (inactive)
COC(=O)[C@@H]1CC2=CC(=O)CC[C@]2(C)[C@@]23O[C@@H]2C[C@@]2(C)[C@@H](CC[C@@]24CCC(=O)O4)[C@H]13,nuclear beta-catenin stimulation,[1]; at 10 µM,-0.1% (inactive)
same,nuclear beta-catenin stimulation,"[1]; stimulation, at 2 µM",1.3%
same,insulin secretion stimulation,[2],-0.55% (inactive)
same,viability decrease,[3],-0.7% (inactive)
same,tube area decrease,[4],23.1% (inactive)
same,GLP1 secretion stimulation,[5],-1.5% (inactive)
same,inhibition of viability,[6],-5.5% (inactive)
same,viability decrease (inhibition),[7],24.4% (inactive)
same,viability decrease (inhibition),[8],-7.2% (inactive)
same,remaining activity,[9],96.4% (inactive)
same,outcome,[13],inactive
same,outcome,[10],inactive
same,outcome,[14],inactive
same,fold change,[11]; [18],0.96 (inactive)
same,fold change,[11]; [19],1.45
same,cell count,[11]; [20],9220
same,cell count,[11]; [21],9600
same,z-score,[12],-0.005 (inactive)
CCn1ccnc1CC1COc2ccccc2O1 (stereo unspecified),nuclear beta-catenin stimulation,[1]; at 10 µM,1.8% (inactive)
same,nuclear beta-catenin stimulation,"[1]; stimulation, at 2 µM",0.3%
same,insulin secretion stimulation,[2],-3.2% (inactive)
same,viability decrease,[3],-16.7% (inactive)
same,tube area decrease,[4],-3.6% (inactive)
same,GLP1 secretion stimulation,[5],0% (inactive)
same,inhibition of viability,[6],1.63% (inactive)
same,viability decrease (inhibition),[7],7.7% (inactive)
same,viability decrease (inhibition),[8],-5.9% (inactive)
same,remaining activity,[9],82.4% (inactive)
same,fold change,[11]; [18],1.08 (inactive) and 0.969 (inactive)
same,fold change,[11]; [19],1.15 and 0.987
same,cell count,[11]; [20],10600 and 8940
same,cell count,[11]; [21],9870 and 9220
same,z-score,[12],0.675 (inactive) and 1.33 (inactive)
CN(C)C/C=C(/c1ccc(Br)cc1)c1cccnc1,parasite load remaining,[15],94.7% (inactive) and 60.5% (inactive)
same,viability,[15],85.2% and 195%
same,nuclear beta-catenin stimulation,[1]; at 10 µM,1.1% (inactive)
same,nuclear beta-catenin stimulation,"[1]; stimulation, at 2 µM",-0.9%
same,insulin secretion stimulation,[2],45% (active)
same,viability decrease,[3],-1.3% (inactive)
same,tube area decrease,[4],9.7% (inactive)
same,GLP1 secretion stimulation,[5],8% (inactive)
same,inhibition of viability,[6],41.9% (inactive)
same,viability decrease (inhibition),[7],52.1% (active)
same,viability decrease (inhibition),[8],5.9% (inactive)
same,remaining activity,[9],124% (inactive)
same,fold change,[11]; [18],1.02 (inactive) and 0.948 (inactive) and 0.885 (inactive)
same,fold change,[11]; [19],0.961 and 0.963 and 4.02
same,cell count,[11]; [20],8760 and 8650 and 11500
same,cell count,[11]; [21],8570 and 9130 and 13000
same,z-score,[12],-0.1 (inactive) and -0.42 (inactive)
O=C1OC(OC(=O)c2cccnc2Nc2cccc(C(F)(F)F)c2)c2ccccc21 (stereo unspecified),nuclear beta-catenin stimulation,[1]; at 10 µM,21.1% (inactive)
same,nuclear beta-catenin stimulation,"[1]; stimulation, at 2 µM",11%
same,insulin secretion stimulation,[2],2.7% (inactive)
same,viability decrease,[3],17.5% (inactive)
same,tube area decrease,[4],72.7% (active)
same,GLP1 secretion stimulation,[5],1.3% (inactive)
same,inhibition of viability,[6],10.2% (inactive)
same,viability decrease (inhibition),[7],115% (active)
same,viability decrease (inhibition),[8],31.2% (inactive)
same,remaining activity,[9],120% (inactive)
same,fold change,[11]; [18],0.992 (inactive)
same,fold change,[11]; [19],1.33
same,cell count,[11]; [20],7990
same,cell count,[11]; [21],8060
same,z-score,[12],-0.625 (inactive)
CCc1cc(Cl)c(OC)c(C(=O)NC[C@@H]2CCCN2CC)c1O,parasite load remaining,[15],103% (inactive)
same,viability,[15],87.5%
same,nuclear beta-catenin stimulation,[1]; at 10 µM,4.5% (inactive)
same,nuclear beta-catenin stimulation,"[1]; stimulation, at 2 µM",1.7%
same,insulin secretion stimulation,[2],5.2% (inactive)
same,viability decrease,[3],-86.7% (inactive)
same,tube area decrease,[4],2.8% (inactive)
same,GLP1 secretion stimulation,[5],5.8% (inactive)
same,inhibition of viability,[6],51.9% (active)
same,viability decrease (inhibition),[7],58.3% (active)
same,viability decrease (inhibition),[8],14.4% (inactive)
same,remaining activity,[9],112% (inactive)
same,fold change,[11]; [18],0.835 (inactive) and 0.921 (inactive)
same,fold change,[11]; [19],0.937 and 0.744
same,cell count,[11]; [20],7860 and 8160
same,cell count,[11]; [21],9410 and 8850
same,z-score,[16]; [22],0.117 (inactive)
same,z-score,[16]; [23],0.179
same,z-score,[12],-0.605 (inactive)
Cn1ccc2cc3c(cc21)CCN3C(=O)Nc1cccnc1,nuclear beta-catenin stimulation,[1]; at 10 µM,0.8% (inactive)
same,nuclear beta-catenin stimulation,"[1]; stimulation, at 2 µM",-1.3%
same,insulin secretion stimulation,[2],-1.4% (inactive)
same,viability decrease,[3],-4.4% (inactive)
same,tube area decrease,[4],-4.4% (active)
same,GLP1 secretion stimulation,[5],0.1% (inactive)
same,inhibition of viability,[6],24.2% (inactive)
same,viability decrease (inhibition),[7],12.7% (inactive)
same,viability decrease (inhibition),[8],-22.3% (inactive)
same,remaining activity,[9],117% (inactive)
same,AC50,[10],14.8 µM (active)
same,outcome,[17],inactive
same,outcome,[14],inactive
same,fold change,[11]; [18],1.01 (inactive) and 0.974 (inactive)
same,fold change,[11]; [19],1.08 and 0.723
same,cell count,[11]; [20],11100 and 8340
same,cell count,[11]; [21],11000 and 8560
same,z-score,[12],1.23 (inactive) and 0.545 (inactive)
COCCOC(=O)C1=C(C)NC(C)=C(C(=O)OC/C=C/c2ccccc2)C1c1cccc([N+](=O)[O-])c1 (stereo unspecified),parasite load remaining,[15],41.2% (inactive)
same,viability,[15],106%
same,nuclear beta-catenin stimulation,[1]; at 10 µM,2.6% (inactive)
same,nuclear beta-catenin stimulation,"[1]; stimulation, at 2 µM",0.8%
same,insulin secretion stimulation,[2],-0.8% (inactive)
same,viability decrease,[3],77.2% (active)
same,tube area decrease,[4],104% (active)
same,GLP1 secretion stimulation,[5],-1.2% (inactive)
same,inhibition of viability,[6],77% (active)
same,viability decrease (inhibition),[7],87.1% (active)
same,viability decrease (inhibition),[8],86.4% (active)
same,remaining activity,[9],100% (inactive)
same,fold change,[11]; [18],1.33 (inactive) and 0.874 (inactive) and 0.908 (inactive)
same,fold change,[11]; [19],0.592 and 1.2 and 1.19
same,cell count,[11]; [20],2620 and 3270 and 8480
same,cell count,[11]; [21],1970 and 3740 and 9340
same,z-score,[16]; [22],0.948 (inactive) and 0.937 (inactive)
same,z-score,[16]; [23],1.43 and 0.674
same,z-score,[12],-1.04 (inactive) and -0.7 (inactive) and -0.745 (inactive)
CN=C(NC#N)NCCSCc1csc(N=C(N)N)n1,parasite load remaining,[15],42.8% (inactive)
same,viability,[15],132%
same,nuclear beta-catenin stimulation,[1]; at 10 µM,-0.6% (inactive)
same,nuclear beta-catenin stimulation,"[1]; stimulation, at 2 µM",-1.8%
same,insulin secretion stimulation,[2],0.3% (inactive)
same,viability decrease,[3],5.8% (inactive)
same,tube area decrease,[4],14.5% (inactive)
same,GLP1 secretion stimulation,[5],0% (inactive)
same,inhibition of viability,[6],-2.7% (inactive)
same,viability decrease (inhibition),[7],-14.2% (inactive)
same,viability decrease (inhibition),[8],-5.4% (inactive)
same,remaining activity,[9],91.8% (inactive)
same,fold change,[11]; [18],0.914 (inactive) and 0.897 (inactive)
same,fold change,[11]; [19],0.888 and 0.977
same,cell count,[11]; [20],8420 and 9980
same,cell count,[11]; [21],9210 and 11100
same,z-score,[16]; [22],-0.55 (inactive)
same,z-score,[16]; [23],-0.51
same,z-score,[12],0.35 (inactive) and 0.345 (inactive)
